In all, about 68,000 sequences were measured (“fluorescence intensity (a.u.)”: median about 9,100, highest 2% from about 16,000 on). This is one part of a sample in which the highest values are shown more often than they occur.
Target: OsWRKY34 (Oryza sativa, UniProt Q0JBA9 1-250)
Assay: protein-binding microarray (RPBM); PBS, 2% BSA, 51.3 ng/ul salmon testes DNA, 50 uM zinc acetate, 200 nM TF, 25 C, 1 h; high values mean tight binding
Conditions: protein: recombinant; tags: N-terminal polyhistidine and DsRed monomer fusion (pET32a); label: CyDye5-dUTP incorporated in the synthesized complementary strand; 3' TTTTT single-stranded linker to array surface; dsDNA, one strand shown
Method in brief: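 The binding signal is fluorescence intensity per array feature (arbitrary units). Readings came from an Axon 4000B scanner after a washed, 2% BSA-blocked, double-stranded custom Agilent array had been incubated for 1 h at 25 °C with 200 nM protein and 50 µM zinc acetate. The protein was a Ni–NTA-purified transcription factor fused N-terminally to polyhistidine and DsRed, expressed in E. coli BL21-CodonPlus.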

Sequence of OsWRKY34 (Q0JBA9 entry or part of it): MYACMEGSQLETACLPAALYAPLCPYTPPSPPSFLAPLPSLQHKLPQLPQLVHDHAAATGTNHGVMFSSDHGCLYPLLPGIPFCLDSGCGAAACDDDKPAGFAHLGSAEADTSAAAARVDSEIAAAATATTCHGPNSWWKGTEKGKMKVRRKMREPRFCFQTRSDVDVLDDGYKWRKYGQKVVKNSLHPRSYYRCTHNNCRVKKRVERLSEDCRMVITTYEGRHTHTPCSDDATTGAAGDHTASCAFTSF

Row | Sequence | binding signal
1 | CCCTTGGGTTGGGTTGTGTTGCTCCCTCTGCTGCATTAATCGGAGTCACCTAGTGCAG | 18100 fluorescence intensity (a.u.)
2 | CGGGCTCTGGTTTTACCGAATAAATGCTCTGGGCCTAATACGGAGTCACCTAGTGCAG | 8020 fluorescence intensity (a.u.)
3 | ATTCGAGATCAGCTTTCTCTTCTATTTTGCTACTAGTTCTCGGAGTCACCTAGTGCAG | 13000 fluorescence intensity (a.u.)
4 | AATTTTTATATTGTTGACCTGCAGATCCTTATGTTGGACTCGGAGTCACCTAGTGCAG | 8260 fluorescence intensity (a.u.)
5 | TCTCTCCATCCATCCCTGCTGCTTCTCCATCTCGCATCTGCGGAGTCACCTAGTGCAG | 16700 fluorescence intensity (a.u.)
6 | GGTTGAGGCTGTTTTCCGATCGTTCCGACCGTTTTCATCCCGGAGTCACCTAGTGCAG | 8700 fluorescence intensity (a.u.)
7 | CTGCGGGGAGGTGTAGGAGGAGGAGGGCGGAGGAGGTGGTCGGAGTCACCTAGTGCAG | 8780 fluorescence intensity (a.u.)
8 | AACAGGAGGAGGAGGAGGAGGAGGAGGAGGAGAGGTGGGGCGGAGTCACCTAGTGCAG | 9280 fluorescence intensity (a.u.)
9 | CCTGTTGCTGCTCTGTGCCTCTGCTCTGCTCCTTGACTTCCGGAGTCACCTAGTGCAG | 11300 fluorescence intensity (a.u.)
10 | CTCTCTTCTTCTTCCTCGCTTTGCTTGGGTTGGGTTGGAGCGGAGTCACCTAGTGCAG | 14800 fluorescence intensity (a.u.)
11 | TCATCATGTGACCGACCACCGCATCCTCAGTTGACCCAGTCGGAGTCACCTAGTGCAG | 8640 fluorescence intensity (a.u.)
12 | ACGGGGCGCATTTATTCATCCCCACCTTTGTTCATCAGTTCGGAGTCACCTAGTGCAG | 11600 fluorescence intensity (a.u.)
13 | TCCTCGCGTTCTTTTTCTCCACCGAGACCACCGGCGCTCTCGGAGTCACCTAGTGCAG | 9050 fluorescence intensity (a.u.)
14 | GCTACCATCGTCACCGCCTCAACCAAGCTACCCGTGTCTCCGGAGTCACCTAGTGCAG | 10400 fluorescence intensity (a.u.)
15 | TATGTTCGGTATCGTATTAAATCTACTCCTATTTGTACCTCGGAGTCACCTAGTGCAG | 8570 fluorescence intensity (a.u.)
16 | ACAATCCATTTTATTCCAACAGATATATACACGGGGACAACGGAGTCACCTAGTGCAG | 8410 fluorescence intensity (a.u.)
17 | ACTTGTTTTACGTTCGGCTAATTAGCTGTTTGACCGTTTCCGGAGTCACCTAGTGCAG | 15300 fluorescence intensity (a.u.)
18 | CTCTTTTCTTTCTTTTCTTTTCCTTTCTTTTTCCTTTCTTCGGAGTCACCTAGTGCAG | 8540 fluorescence intensity (a.u.)
19 | AGGTGATGTTTGGGGTCGTTGGGTTGGTCCGCGTTCTTGCCGGAGTCACCTAGTGCAG | 17400 fluorescence intensity (a.u.)
20 | TATGGACTGTTTTGTTTTGTTCCCCTAGCTAGAATTATTCCGGAGTCACCTAGTGCAG | 9880 fluorescence intensity (a.u.)
21 | GGCTGGTTTGGTTGGTTGAGAATACCTTTTCTTTTTCCTTCGGAGTCACCTAGTGCAG | 29100 fluorescence intensity (a.u.)
22 | CATGTTAGATGTTTTTTTTCTTGTTACTCTTTTTTATTTTCGGAGTCACCTAGTGCAG | 13300 fluorescence intensity (a.u.)
23 | CTCACCATTTCATTTTATTTTTCATTTTTCACCACAAATTCGGAGTCACCTAGTGCAG | 9050 fluorescence intensity (a.u.)
24 | ACGCGGGGATGGATGATGGTGGTGGCGGCGAGGGGATGATCGGAGTCACCTAGTGCAG | 9170 fluorescence intensity (a.u.)
25 | GGGGTATGAAATGTTTTTTTTTTCCTTTACGTTTCTTTTTCGGAGTCACCTAGTGCAG | 15400 fluorescence intensity (a.u.)
26 | CGGCGGAGGGAGGATCGGGGTGGGTGGCGCAGCGGCGACGCGGAGTCACCTAGTGCAG | 11200 fluorescence intensity (a.u.)
27 | ATCACATCTTAACATTTCATTCTCTGCTCAAAGATTCGATCGGAGTCACCTAGTGCAG | 8620 fluorescence intensity (a.u.)

Row | Sequence | binding signal
28 | GCTTGGTCCATACCTTGTTTTCCTATCATCCACTGTCAATCGGAGTCACCTAGTGCAG | 9390 fluorescence intensity (a.u.)
29 | TCTCTCTCTCTCTCTCTTCTCTTCTCTTTGTTTTCTTGTTCGGAGTCACCTAGTGCAG | 9940 fluorescence intensity (a.u.)
30 | CTCCCTTCGTTTCGAAATGTTTGACGCCGTTGACTTTTTACGGAGTCACCTAGTGCAG | 22800 fluorescence intensity (a.u.)
31 | GGCGCCGCCGTCGTCCTGCTGCTTCCGCCGCCGCGTCTTCCGGAGTCACCTAGTGCAG | 11000 fluorescence intensity (a.u.)
32 | TTCGTTTCAAAATATTTGACACCGTTGACTTTTTAGCACACGGAGTCACCTAGTGCAG | 25700 fluorescence intensity (a.u.)
33 | AGGTGGAGGTGGAGGTGGAGGAGGGCGGCGGGTGGCGATGCGGAGTCACCTAGTGCAG | 16500 fluorescence intensity (a.u.)
34 | ATCTAGCCTATCGCTCTTGTGTTCTCGGTGTGTACTTGGTCGGAGTCACCTAGTGCAG | 16600 fluorescence intensity (a.u.)
35 | TTGATGGGTTTTGGGTTTTTGTGCTGCTCCTTTTTCGTAACGGAGTCACCTAGTGCAG | 19800 fluorescence intensity (a.u.)
36 | TAATTTTTATAGGCCTGTTCATATTTTCTACCGTTGATTTCGGAGTCACCTAGTGCAG | 10300 fluorescence intensity (a.u.)
37 | GGGTTTTCCACGTTAAATCTCGTGTCTTCTGTGTTTGATCCGGAGTCACCTAGTGCAG | 12000 fluorescence intensity (a.u.)
38 | TTGGTCAAAGTCAAACTGCTTTAAGTTTGACCAAGTTTGTCGGAGTCACCTAGTGCAG | 21500 fluorescence intensity (a.u.)
39 | GGTCTGGTTTTCCGTGTGTGCACGGTCGGGGTGCGCGTGGCGGAGTCACCTAGTGCAG | 14300 fluorescence intensity (a.u.)
40 | TTCAGTTTTCACTTCATTATTTTGCCGTTTCTCTTTGACCCGGAGTCACCTAGTGCAG | 12300 fluorescence intensity (a.u.)
41 | TCCATCAGTTTTGTGAACTCTGTCTGTCACTCGCTCAGCACGGAGTCACCTAGTGCAG | 8940 fluorescence intensity (a.u.)
42 | TCACGCATCGGCGCCGCCCTCCGGCCAGCAGCGACTCGCCCGGAGTCACCTAGTGCAG | 44600 fluorescence intensity (a.u.)
43 | TGTTTTCACTTTCCTCTTCAGTCTTCTTCCTTCTTTCGTTCGGAGTCACCTAGTGCAG | 9140 fluorescence intensity (a.u.)
44 | TATTTTATCTCACTGGCTATTTCCTATGATTATTTATTTCCGGAGTCACCTAGTGCAG | 11400 fluorescence intensity (a.u.)
45 | ACTCCGGCGGGTTAGGGTTTGGGGTTGGGGTGAGGGTAGGCGGAGTCACCTAGTGCAG | 10900 fluorescence intensity (a.u.)
46 | TAGATCTCTTGCTTTGGGTGTTGTTTGCTCTAGGTGTTCTCGGAGTCACCTAGTGCAG | 8250 fluorescence intensity (a.u.)
47 | AAATGTGGTTTTGATGGTTTCCAACATATATTTATCGGTTCGGAGTCACCTAGTGCAG | 8570 fluorescence intensity (a.u.)
48 | CTATATCGCACGTACTCCGGTACCAACGATCCTATACCATCGGAGTCACCTAGTGCAG | 9910 fluorescence intensity (a.u.)
49 | GATCCGCTCGCCCCGCCGCGCCGCCGACCATCGCCATCGCCGGAGTCACCTAGTGCAG | 8410 fluorescence intensity (a.u.)
50 | GTGGGGTTGGGTTACGTGGTGGAGCTGAGCCCGGCGGCGCCGGAGTCACCTAGTGCAG | 11600 fluorescence intensity (a.u.)
51 | GGAGGAGGGGTGGGGTGTTGAGCCCTGGAGAAGCCACCGCCGGAGTCACCTAGTGCAG | 21000 fluorescence intensity (a.u.)
52 | TGGGGTGGGTGCCCGGAGCTTTGATGCGCGTGGCCGCCGGCGGAGTCACCTAGTGCAG | 12400 fluorescence intensity (a.u.)
53 | CATGATCGCTGTGCACCTTCTGAATCATCTCTTCAATGGCCGGAGTCACCTAGTGCAG | 9780 fluorescence intensity (a.u.)
54 | TGGCTCCGCCACGTCCTCGTCGCCTGGAACTCGCTCGTCTCGGAGTCACCTAGTGCAG | 8680 fluorescence intensity (a.u.)
